Compound activity as filed in PubChem.
Rows were chosen to be rich in hits. Some 0.72% of all compounds tested hit in one or more screens of this group.
MRP reversal: MRP-mediated drug resistance reversal; H69AR cells + 2 uM doxorubicin, CellTiter-Glo, 72 h; hit rate 0.04% among 85,000; differential viability (reversal), % at 10 µM;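 active = viability drop by adding the cancer drug above about 55%, with treated viability meeting a 40% cutoff, limit read from the data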;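 also: viability without doxorubicin minus viability with 2 µM doxorubicin for each compound; larger differential means the compound sensitizes cells more to doxorubicin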
MRP-1 activ: activators of MRP-1 | H69AR cells + doxorubicin, viability rescue, CellTiter-Glo | viability increase, % at 10 µM | hit rate 0.61% among 140,000;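 active = viability gain under doxorubicin at or above a set limit, the compound median plus 3 SD, cut at about 4.7% in these data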;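 also: MRP-1 overexpressing cells given doxorubicin 25 µM after compound pretreatment; 18-22 h compound pretreatment then 72 h with doxorubicin before readout; 0% = doxorubicin-only wells and 100% = vehicle-treated cells without doxorubicin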
Phagocyt inh: blocks phagocytosis by macrophages | hit rate 0.07% among 110,000 | J774A.1 macrophage IgG-bead phagocytosis, imaging | AID 1029 | inhibition, % at 5 µM;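 active = inhibition above the mean of the plate negative controls plus 5 SD, cut at about 13% in these data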;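 also: phagocytic index as fraction of beads internalized from green versus red external bead signal; plate controls were DMSO negative control for no effect and cytochalasin-D positive control for full effect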
Numbers without * were called inactive; x = no result given.

SMILES	MRP reversal	MRP-1 activ	Phagocyt inh
O=C(CN1C(=O)/C(=C/c2ccccc2)SC1=S)Nc1ncc(Cc2ccccc2)s1	x	5.3*	0
Cc1cccc(C(=O)N2CCC(Cc3ccccc3)CC2)c1[N+](=O)[O-]	x	-1	x
CCCCC(=O)O[C@]1(C(=O)CO)CC[C@H]2[C@@H]3CCC4=CC(=O)CC[C@]4(C)[C@H]3[C@@H](O)C[C@@]21C	4	1	x
O=c1cc(-c2ccccc2Cl)oc2ccc([N+](=O)[O-])c(O)c12	x	0	x
CC(CCc1ccccc1)NC(=O)c1nnc(Cc2ccc(Cl)cc2)o1 (configuration not stated)	-10	9.9*	0
Cc1c(NC(=O)CSc2ccc(Cl)cc2)cccc1-c1nc2ncccc2o1	x	6.2*	0
COC(=O)N/N=C\c1ccc(-c2cc(Cl)c(Cl)cc2Cl)o1	x	4	-8
O=CN1CCN(C(=O)c2ccc([N+](=O)[O-])cc2)CC1	x	-2	-9
Nn1c(SC/C=C/c2ccccc2)nnc1-c1ccco1	13	-3	-2
CCCCN(C(=S)NC(=O)c1cc(OC)c(OC)c(OC)c1)c1c(N)n(Cc2ccccc2)c(=O)[nH]c1=O	x	-2	-9
O=C(NC1CCCC1)C(c1ccsc1)N(CCc1ccccc1)C(=O)Cc1cccs1 (configuration not stated)	x	-2	-9
COc1ccc(C(=O)NCc2ccc3c(c2)OCO3)cc1S(=O)(=O)NCc1ccc(Cl)cc1	x	1	-5
COc1ccc(-n2c(C)cc(C(=O)CN3C(=O)NC4(CCCc5sccc54)C3=O)c2C)cc1 (configuration not stated)	x	2	3
NC1=NC(=O)/C(=C/c2cn(CCC(=O)O)nc2-c2ccc(F)cc2)S1	x	1	-9
O=C(O)c1ccc(/C=N/N2CCN(Cc3ccccc3)CC2)cc1	x	-1	-5
COc1cccc(/C=C2/SC(=S)N(CC(=O)Nc3nnc(C)s3)C2=O)c1	x	8.8*	x
O=C(COc1ccc(Cl)cc1)NCc1nnc(SCC(=O)NCc2ccc3c(c2)OCO3)o1	8	5.8*	0
Cc1ccccc1Cn1nc(C)c(NC(=O)c2noc3c2CCc2ccccc2-3)c1C	23	5.2*	0
Cc1ccc(S(=O)(=O)N2CCN(c3nc(C)c4c(c3C#N)CC(C)(C)OC4)CC2)cc1	x	6.1*	0
Cc1cc(C)c(NC(=O)CSc2nnc(SCC(=O)Nc3c(C)cc(C)cc3C)n2N)c(C)c1	15	1	-2
COc1ccccc1C(=O)Nc1ccc2c(c1)OCO2	-40	-1	0
O=C(NC1CCCCC1)C1CCN(S(=O)(=O)c2cccs2)CC1	-14	0	0
O=C(CN1C(=O)/C(=C\C=C\c2ccccc2)SC1=S)Nc1ccc(F)cc1	x	-1	-2
O=C(COc1ccc(S(=O)(=O)NCc2ccccc2)cc1)NCC1CCCO1 (configuration not stated)	-5	-1	24*
Cc1ccc(C)c(N2CCN(C(=O)Cc3ccc(-n4c(=O)[nH]c5ccsc5c4=O)cc3)CC2)c1	x	9.6*	-6
SMILES	MRP reversal	MRP-1 activ	Phagocyt inh
Cc1cccc(C)c1C(=NCCCN(C)C)c1ccccc1	x	-3	-3
Cc1nn(C)c(C)c1CNC(=O)c1cnn2c1NC(c1ccccc1)CC2C(F)(F)F (configuration not stated)	2	-3	-1
Cc1ccc(-n2nc3ccc(NC(=O)/C=C/c4ccco4)cc3n2)cc1	x	-3	x
COc1ccc(/C=N\NC(=O)c2cc(O)c(O)c(O)c2)cc1CN1CCN(c2ccc(F)cc2)CC1	x	12*	-7
O=C(CSc1nc2ccccc2n1Cc1ccccc1)N/N=C/c1ccco1	x	-2	0
CN(C)c1ccc(N/C=C/C(=O)c2ccco2)cc1	0	1	179*
CCOc1ccc(C(=O)Nc2ccccc2N2CCCC2)cc1	-20	-2	x
O=C(O)c1cccc(N2C(=O)C3CC=CCC3C2=O)c1 (configuration not stated)	-1	3	x
Cc1c(-c2ccccc2)oc2c(C(=O)OCC(=O)Nc3ccc(F)cc3)cccc2c1=O	x	-4	-11
O=C1CC(N2CCCCC2)C(=O)N1c1ccccc1 (configuration not stated)	-1	0	x
Cc1ccc(-c2noc(C3CCCN(S(=O)(=O)c4ccc5ccccc5c4)C3)n2)o1 (configuration not stated)	-38	7.3*	0
Cc1nn(Cc2c(F)c(F)c(F)c(F)c2F)c(C)c1NC(=O)c1ccc(COc2ccc(F)cc2)o1	x	6.7*	x
COc1ccc(/C=N/Nc2cc(C)nc(-n3nc(C)cc3C)n2)cc1	x	9.1*	-11
CC(CCc1ccccc1)NC(=O)CN1CCN(Cc2ccccc2)C1=O (configuration not stated)	6	-2	1
COC(=O)/C(=C/c1ccco1)NC(=O)c1ccco1	x	-2	1
O=C(CSc1nc(-c2ccccc2)c(-c2ccccc2)[nH]1)NCCN1C(=O)CSC1=O	-11	-6	1
CCOC(=O)c1c(NC(=O)CSC2=NN3CCCC(=O)N=C3S2)sc2c1CCCCC2	x	-3	x
CCCC1=C(C(=O)OCC)C(c2ccc(OC)c(CSc3ccccn3)c2)C(C#N)=C(N)O1 (configuration not stated)	x	-3	-9
